In PubChem BioAssay (NCI):
About 83,000 compounds went through this panel and 20% of them were active in at least one assay; those are over-represented in the sample as a whole.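 Testing used 96-well plates and a 48-hour single-concentration exposure. Example: -40 means 40% of the starting cells died.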 Active and inactive are the calls of the source. The calls were made as follows: active = growth percent below 10; inactive = the rest.

Key:
Test in all cases: NCI-60 one-dose screen, 48 h (100 = growth as untreated, 0 = no growth, -100 = all killed)
Details in all cases: 10 µM unless noted
[1] = test system: NCI-H23 lung
[2] = test system: NCI-H226 lung
[3] = test system: NCI-H322M lung
[4] = test system: HOP-62 NSCLC
[5] = test system: NCI-H460 lung
[6] = test system: HOP-92 NSCLC
[7] = test system: NCI-H522 lung
[8] = test system: A549/ATCC NSCLC
[9] = test system: 786-0 renal
[10] = test system: COLO 205 colon
[11] = test system: DU-145 prostate
[12] = test system: K-562 leukemia
[13] = test system: MALME-3M melanoma
[14] = test system: MDA-MB-231 breast
[15] = test system: RXF 393 renal
[16] = test system: SF-268 CNS
[17] = test system: SF-295 CNS
[18] = test system: SF-539 CNS
[19] = test system: UACC-257 melanoma
[20] = test system: M14 melanoma

Measured: growth

CSc1nc(NCCO)c(C#N)c(-c2cccc(N)c2)n1
inactive: [1] 90.5% | [2] 92.8% | [3] 97.6% | [4] 83.7% | [5] 99.6% | [6] 95.7% | [7] 87.4% | [8] 100% | [9] 103% | [10] 108% | [11] 106% | [12] 94.4% | [13] 101% | [14] 86.4% | [15] 113% | [16] 96.2% | [17] 96.9% | [18] 91.7% | [19] 100% | [20] 100%

CC(=O)O[C@H]1CC[C@]2(C)[C@H]3CC[C@@H]4[C@H]5[C@H](C(C)C)CC[C@]5(C(=O)OCC(CO)(CO)N=C(N)N)CC[C@@]4(C)[C@]3(C)CC[C@H]2C1(C)C
inactive: [1] 77.7% | [2] 91.4% | [3] 70.2% | [4] 86.1% | [6] 32% | [8] 54.6% | [9] 74.3% | [11] 37.4% | [13] 17% | [14] 42.1% | [15] 40.6% | [16] 77.6% | [17] 100% | [18] 86.4% | [19] 90.2% | [20] 73.4%
active: [5] -32.4% | [7] -69.6% | [10] -89.9% | [12] -26.7%

COc1ccc(-n2c(C)nc3c(c(C)nn3-c3ccccc3)c2=O)cc1
inactive: [1] 18.4% | [2] 51.3% | [3] 49.9% | [4] 34.4% | [6] 27.6% | [8] 16.3% | [9] 27.4% | [13] 63.7% | [14] 31.9% | [15] 19.7% | [16] 30.3% | [19] 60% | [20] 10.4%
active: [5] 3.74% | [7] -14% | [10] -45.6% | [11] 0.999% | [12] 8.9% | [17] 3.34% | [18] -1.28%

Brc1cccc(-c2nc(-c3ccc4c(c3)OCCO4)co2)c1
inactive: [1] 71.3% [25 µM] | [2] 78.2% [25 µM] | [3] 90.7% [25 µM] | [4] 57.9% [25 µM] | [5] 25.2% [25 µM] | [6] 80.4% [25 µM] | [7] 24.5% [25 µM] | [8] 56.3% [25 µM] | [9] 78% [25 µM] | [10] 50.5% [25 µM] | [11] 88.2% [25 µM] | [12] 18.5% [25 µM] | [13] 50.2% [25 µM] | [14] 47.5% [25 µM] | [15] 66.2% [25 µM] | [16] 73.6% [25 µM] | [17] 52.4% [25 µM] | [18] 52.2% [25 µM] | [19] 87.3% [25 µM] | [20] 46% [25 µM]

COc1ccc(-c2cc(NC(=O)Nc3ccc(O)cc3)no2)cc1
inactive: [1] 89.5% | [2] 84.2% | [3] 66.8% | [4] 88.5% | [5] 86.2% | [6] 94% | [7] 44.8% | [8] 67.6% | [9] 77.3% | [10] 105% | [11] 66.7% | [12] 29.2% | [13] 78% | [14] 67.5% | [15] 90.9% | [16] 62.2% | [17] 58.9% | [18] 69.5% | [19] 84.6% | [20] 35.1%

Nc1c(C(=O)Nc2cccc3c2OCCO3)sc2nc3c(cc12)C(=O)CCC3
active: [5] 8.5% | [7] 2.24% | [10] -3.5% | [15] -18.5% | [18] -26.3%
inactive: [1] 46.4% | [2] 27.9% | [3] 45.3% | [4] 46% | [6] 107% | [8] 37.7% | [9] 44.5% | [11] 22.2% | [12] 13.7% | [13] 56.8% | [14] 14.7% | [16] 60.7% | [17] 21.9% | [19] 90.6% | [20] 33.6%

Cc1ccc2cnc(N)c(C#Cc3cncc(C(=O)Nc4ccc(CN5CCN(C)CC5)c(C(F)(F)F)c4)c3)c2c1
active: [1] -63.8% | [2] -75.8% | [3] -97.2% | [4] -85.2% | [5] -78.8% | [6] -80.9% | [7] -71% | [8] -79.4% | [9] -79.6% | [10] -70.3% | [11] -95.8% | [12] -50.5% | [13] -83.4% | [14] -94.8% | [15] -93% | [16] -69% | [17] -87.2% | [18] -99.2% | [19] -64.7% | [20] -62.2%

CC1=CC(=O)CC(C)(C)[C@@]1(O)/C=C/[C@@H](C)O
inactive: [1] 89.7% | [2] 80.8% | [3] 103% | [4] 107% | [5] 112% | [6] 97% | [7] 92.7% | [8] 87.7% | [9] 102% | [10] 110% | [11] 108% | [12] 115% | [13] 102% | [14] 93.3% | [15] 93.3% | [16] 98.1% | [17] 91.5% | [18] 102% | [19] 89.1% | [20] 102%

Cc1nc2sc(C(=O)Nc3cccc4c3OCCO4)c(N)c2cc1C(C)O (stereo not given)
active: [4] -3.21% | [7] -29.3% | [10] 5.86% | [15] -5.15% | [18] 4.07%
inactive: [1] 57.6% | [2] 50.2% | [3] 62.8% | [5] 15.8% | [6] 49.6% | [8] 49.9% | [9] 43.2% | [11] 47.7% | [12] 13.3% | [13] 47.1% | [14] 39.9% | [16] 49.9% | [17] 10.9% | [19] 55.7% | [20] 37.5%

C=C1CC2(OC1=O)C(=O)N(CCCCCCCN1C(=O)C3(CC(=C)C(=O)O3)c3ccccc31)c1ccccc12 (stereo not given)
active: [6] -1.35% | [7] -48.1% | [12] 5% | [13] -61.4% | [14] -9.65% | [15] -32.8%
inactive: [1] 52.6% | [2] 63% | [3] 87% | [4] 117% | [5] 38% | [8] 83.7% | [9] 46.7% | [10] 12.8% | [11] 58.2% | [16] 60.3% | [17] 82.6% | [18] 16.9% | [19] 65% | [20] 36.5%

CCOC(=O)c1c2ncccc2n2c(=O)n(-c3ccc(Cl)cc3)nnc12
active: [17] 9.85%
inactive: [1] 92.7% | [2] 104% | [3] 67.1% | [4] 71.7% | [5] 69.7% | [6] 101% | [7] 71.1% | [8] 81.8% | [9] 97.1% | [10] 109% | [11] 112% | [12] 77.7% | [13] 95.7% | [14] 91.2% | [15] 104% | [16] 72.3% | [18] 47.8% | [19] 102% | [20] 81.1%

O=C(O)c1cccnc1Br
inactive: [1] 98.1% | [2] 99.8% | [3] 112% | [4] 96.2% | [5] 113% | [6] 115% | [7] 84.8% | [8] 101% | [9] 90.2% | [10] 115% | [11] 129% | [12] 109% | [13] 109% | [14] 107% | [15] 121% | [16] 110% | [17] 96.1% | [18] 91.9% | [19] 106% | [20] 99.7%

CCN(CC)CCCC(C)NCCCNc1cccc2cccnc12 (stereo not given)
inactive: [1] 92.8% | [2] 93.5% | [3] 79.1% | [4] 82.6% | [5] 101% | [6] 92.5% | [7] 103% | [8] 106% | [9] 109% | [10] 91.7% | [11] 106% | [12] 97.5% | [13] 88.1% | [14] 81.4% | [15] 104% | [16] 86.6% | [17] 98% | [18] 100% | [19] 104% | [20] 104%

COc1cc(/C=N\NC(=O)CN2CCN(c3cc4c(cc3F)c(=O)c(C(=O)N/N=C/c3ccc(O)c(OC)c3)cn4C3CC3)CC2)ccc1O
active: [10] -9.77%
inactive: [1] 53.7% | [2] 70.5% | [3] 31.7% | [4] 73.1% | [5] 67% | [6] 70.9% | [7] 18.9% | [8] 66.9% | [9] 92.4% | [11] 66.3% | [12] 40.5% | [13] 62.4% | [14] 59.5% | [15] 86.9% | [16] 59.4% | [17] 90.5% | [18] 86.9% | [19] 41% | [20] 80%
